Results on 40 molecules are retold here after PubChem BioAssay.

Molecules are shown by their SMILES. Where “and” joins values, the source holds several entries; their conditions need not be identical. Equal entries are not always repeated. Calls of active or inactive are those of the source. How the calls were made is not given here.

The test system of this test is Aerobactin synthetase IucA (Klebsiella pneumoniae hvKP1). The test is described as follows: IucA enzyme inhibition, primary screen, biochemical, Spectrum library (AID 1346200).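 Further: 100% = wells without compound and 0% = wells lacking enzyme.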 The note with it: malachite green pyrophosphate, A620, at 8 µM, active compounds read low.
Regarding `CC[C@H](/C=C/C(C)C1CCC2C3CCC4=CC(=O)CC[C@]4(C)C3CC[C@]12C)C(C)C` (stereo not given in full), the activity remaining is 101% (inactive).
The figure for `O=C(O)c1cc(=O)c2cccc(O)c2[nH]1` is 97.3% (inactive); for `COc1ccc2c(c1)[C@@]1(C)CCC(=O)C[C@@H]1CC2` it is 118% (inactive).
With `CCCCCC(=O)Cc1cc(O)cc(O)c1C(=O)Oc1cc(CC(=O)CCCCC)c(C(=O)O)c(OC)c1`, the activity remaining was 106% (inactive).
For the molecule `c1ccc2[nH]c(-c3cscn3)nc2c1`, the activity remaining was 111% (inactive).
Regarding `C[C@H](CC(=O)C(O)C(C)(C)O)[C@H]1C(=O)C[C@@]2(C)C3=CCC4C(C)(C)[C@@H](O[C@@H]5OC[C@@H](O)[C@H](O)[C@H]5O)CC[C@@]45C[C@@]35[C@@H](O)C[C@]12C` (stereo not given in full), the activity remaining is 109% (inactive).
Turning to `Cc1c(Nc2ncccc2C(=O)O)cccc1C(F)(F)F`, the activity remaining is 117% (inactive).
As for `O=C(O)c1c2ccccc2cc2ccccc12`, the figure is 116% (inactive); as for `COc1c2c(cc3c1OCO3)C13C=C[C@H](OC)CC1N(C2)CC3O` (stereo not given in full), 107% (inactive); as for `COCCc1ccc(OCC(O)CNC(C)C)cc1` (stereo not given), 113% (inactive).
On to `CC1(C)O[C@H]2CC(=O)OC[C@]23[C@H]2CC[C@@]4(C)[C@H](c5ccoc5)OC(=O)[C@H]5O[C@]54[C@]2(C)C(=O)C[C@@H]13`, for which the activity remaining is 112% (inactive).
As to `CC(=O)Oc1cc(-c2coc3cc(OC(C)=O)c(OC(C)=O)c(OC(C)=O)c3c2=O)cc(OC(C)=O)c1OC(C)=O`, the activity remaining is 88.1% (inactive).
Turning to `COc1ccc(-c2coc3cc(O)ccc3c2=O)c(OC)c1`, the activity remaining is 111% (inactive).
As for `CC(=O)NCc1c(I)c(NC(C)=O)c(I)c(C(=O)O)c1I`, the figure is 98.7% (inactive); as for `COc1c2c(cc3occ(-c4ccc5c(c4)OCO5)c(=O)c13)OC(C)(C)C=C2`, 111% (inactive).
Regarding `CCOC(=O)c1c(C)cc(O)cc1O`, the activity remaining was 119% (inactive).
With `CCCCCC1C(=O)CCC1CC(=O)O` (stereo not given), the activity remaining was 93.2% (inactive).
Turning to `CC(C)(C)CC(C)(C)c1ccc(OCCOCC[N+](C)(C)Cc2ccccc2)cc1`, the activity remaining was 113% (inactive).
Regarding `CC[C@H]1CN2CCc3cc(OC)c(OC)cc3C2C[C@@H]1CC1NCCc2cc(OC)c(OC)cc21` (stereo not given in full), the activity remaining is 118% (inactive).
As for `COc1ccc(-c2cc(=O)c3c(OC)c(OC)c(OC)c(OC)c3o2)cc1OC`, the figure is 122% (inactive); as for `CCn1cc(C(=O)O)c(=O)c2cnc(N3CCNCC3)nc21`, 101% (inactive).
The figure for `COc1ccc(C2C(=O)c3ccccc3C2=O)cc1` is 119% (inactive); for `CC1(C)CC2C1CCC1(C)OC1CCC2(C)O` (stereo not given) it is 120% (inactive); for `O=C1CC(c2ccc(O)c(O)c2)Oc2cc(O)cc(O)c21` (stereo not given) it is 109% (inactive).
The figure for `O=C(O)c1cc(O)c(O)c(O)c1` is 117% (inactive); for `C[C@H]1COC2=C1C(=O)C(=O)c1c2ccc2c1CCCC2(C)C` it is 106% (inactive).
With `Cc1cccc(C(=O)O)c1O`, the activity remaining is 91.3% (inactive).
For the molecule `O=c1cc(-c2ccccc2)oc2cc(O)cc(O)c12`, the activity remaining is 118% (inactive) and 119% (inactive).
For `O=c1cc(-c2ccccc2)oc2cccc(O)c12`, the activity remaining is 99.1% (inactive).
Regarding `COc1cc(OC)c(C(C)=O)c(O)c1C`, the activity remaining was 101% (inactive).
`CCCCCCCCCCCC[C@H](C(=O)O)[C@@H](C)C(=O)O`: the activity remaining is 115% (inactive).
The figure for `CC(=O)O[C@@H]1CC(=O)[C@@]2(C)C(CC(=O)[C@]3(C)C2CC[C@@]2(C)[C@H](c4ccoc4)OC(=O)C4OC423)C1(C)C` (stereo not given in full) is 92.3% (inactive); for `NC[C@H]1O[C@H](O[C@H]2[C@H](O)[C@@H](O[C@H]3O[C@H](CO)[C@@H](O)[C@H](N)[C@H]3O)[C@H](N)C[C@@H]2N)[C@H](N)[C@@H](O)[C@@H]1O` it is 108% (inactive).
As for `O=C(O)c1cc(=O)c(O)c2c(O)c(O)c(O)cc2c1`, the activity remaining was 104% (inactive).
For `C=C(C)[C@@H]1CC[C@]2(CO)CC[C@]3(C)[C@H](CCC4[C@@]5(C)CC[C@H](O)C(C)(C)C5CC[C@]43C)C12` (stereo not given in full), the activity remaining was 93.4% (inactive).
`CCN(CCCc1ccccc1)CCCc1ccccc1`: the activity remaining is 109% (inactive).
The figure for `O=C1c2ccc(O)c(O)c2C(=O)c2c(O)ccc(O)c21` is 125% (inactive).
Regarding `CC(=O)O[C@@H]1CC2C(C)(C)[C@H](O)CC[C@]2(C)C2CC[C@@]3(C)[C@H](c4ccoc4)OC(=O)C4OC43[C@@]21C` (stereo not given in full), the activity remaining was 122% (inactive).
In the case of `O=C(O)c1ccccc1Nc1cccc(C(F)(F)F)c1`, the activity remaining was 116% (inactive).
For `CCCc1ncc(C[n+]2ccccc2C)c(N)n1`, the activity remaining was 111% (inactive).
